Data as given in PubChem BioAssay (Tox21).
“And” between values parts separate entries of the source, which are not always exact repeats. Equal values may be shown once. Inconclusive results are not listed. A call without a number means that no potency is given here. More than one record can exist for a structure, and the calls need not agree. The source made the active and inactive calls. The call rests on the fitted dose curve; in most records, active means well fitted curve in the direction sought with a large enough effect in the repeat runs; inconclusive means weak or mixed curves; inactive means no such curve, though single readings can be large; an effect the other way counts as inactive or inconclusive.
Potency means the concentration at half of the fitted maximal effect.

Assay: A CellTox Green Cytotoxicity Assay to monitor cytotoxicity in HEK293 cells - 8 hour (AID 1224884); further: nearly all actives have a fitted effect of over 35% in size
Details: CellTox Green fluorescence; series mostly up to 76.8 µM
In short: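 Fluorescence intensity, read at 0, 8, 16, 24, 32 and 40 h of compound treatment, reflected dye binding to DNA of dead HEK293 cells; compounds (23 nL, DMSO) were added 5 h after plating cells with reagent.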
With `Nc1cc(Cl)ccc1Cl` the Potency was “inactive”. In the case of `O=c1[nH]c(Cl)c(Cl)cc1Cl`, the Potency is reported as “inactive”. With `CCCCCCCCCCCCCCn1cc[n+](C)c1` the Potency was 55 µM (active) and 54.4 µM (active) and inactive. For `CSC(=O)c1c(C(F)F)nc(C(F)(F)F)c(C(=O)SC)c1CC(C)C`, the Potency was “inactive”. With `Cc1ccc(C)c2ccccc12` the Potency was “inactive”. In the case of `CC(Cc1ccccc1)N(C)Cc1ccco1` (stereo not drawn), the Potency is reported as “inactive”. In the case of `O=C(CCCCl)c1ccc(F)cc1`, the Potency is reported as “inactive”. For `O=C(NC(=O)c1ccccc1Cl)Nc1ccc(OC(F)(F)F)cc1`, the Potency was “inactive”. With `Oc1cccc(Cl)c1Cl` the Potency was “inactive”. For `CCCCC/C=C\C/C=C\C/C=C\C/C=C\CCCC(=O)NCC(=O)O`, the Potency was “inactive”. For `O=C(N[C@H]1N=C(c2ccccc2F)c2cccc3c2N(CC3)C1=O)c1cc2ccccc2[nH]1`, the Potency was “inactive”. For `CNC(C)(C)Cc1ccccc1`, the Potency was “inactive”. With `O=[N+]([O-])[O-].[Tl+]` the Potency was “inactive”. For `ClC(Cl)C(Cl)(Cl)Cl`, the Potency was “inactive”. In the case of `C[C@@H]1CC2=CC(=O)CC[C@@H]2[C@H]2CC[C@@]3(C)[C@@H](CC[C@]3(C)O)[C@@H]21`, the Potency is reported as “inactive”. With `Brc1ccc(Oc2ccc(Br)cc2Br)c(Br)c1` the Potency was “inactive”. With `CC(=O)[O-].CC(=O)[O-].CC(=O)[O-].[Sb+3]` the cytotoxicity increase was -0.782% [at 2.72 µM] (inactive). In the case of `COP(=S)(OC)Oc1nc(Cl)c(Cl)cc1Cl`, the Potency is reported as “inactive”. With `CC(C)Br` the Potency was “inactive”. For `[O-][Cl+3]([O-])([O-])O`, the Potency was “inactive”. With `CC(C)[C@@H](Nc1ccc(C(F)(F)F)cc1Cl)C(=O)OC(C#N)c1cccc(Oc2ccccc2)c1` (stereo partly drawn) the Potency was “inactive”. In the case of `CSSC`, the Potency is reported as “inactive”. In the case of `CSC1=N[C@@](C)(c2ccccc2)C(=O)N1Nc1ccccc1`, the Potency is reported as “inactive”. With `N#CCCl` the Potency was “inactive”. For `CCCC[N+]1(C)CCCC1` (tested in a mixture with another compound), the Potency was “inactive”. With `Cc1ccc([N+](=O)[O-])[c]2c1[O][Hg]2` the Potency was “inactive”. With `COC(=O)/C=C(\C)OP(=O)(OC)OC` the Potency was “inactive”. With `COP(=S)(OC)Oc1ccc([N+](=O)[O-])c(C)c1` the Potency was “inactive”. In the case of `CCC[CH2][Sn]([CH2]CCC)([O]C(C)=O)[O]C(C)=O`, the Potency is reported as “inactive”. In the case of `CC#C[C@]1(O)CC[C@H]2[C@@H]3C[C@H](C)C4=CC(=O)CC[C@]4(C)[C@H]3CC[C@@]21C`, the Potency is reported as “inactive”. For `CC1CCCC1`, the Potency was “inactive”. For `CCCCn1cc[n+](C)c1.[Cl][Fe-]([Cl])([Cl])[Cl]`, the Potency was “inactive”. With `Nc1nc(N)c(N)c(N)n1` the Potency was 49.2 µM (active). For `CCC(C)Nc1c([N+](=O)[O-])cc(C(C)(C)C)cc1[N+](=O)[O-]` (stereo not drawn), the Potency was “inactive”. For `O=C(NC(=O)c1c(F)cccc1F)Nc1ccc(Oc2ccc(C(F)(F)F)cc2Cl)cc1F`, the Potency was “inactive”. With `CCCCC(CC)COC(=O)OOC(C)(C)C` (stereo not drawn) the Potency was “inactive”. With `CC1CN1` (stereo not drawn) the Potency was “inactive”. For `O=S(=O)(NS(=O)(=O)C(F)(F)F)C(F)(F)F`, the Potency was “inactive”. With `O.O.O.O.O.O.O.O=S(=O)([O-])[O-].[Co+2]` the Potency was “inactive”.

Assay: qHTS RealTime-Glo MT Cell Viability Assay in HepG2 cells - 16 hour (AID 1224885); further: nearly all actives have a fitted effect of over 50% in size
Details: RealTime-Glo luminescence; series mostly up to 76.8 µM
In short: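 Real-time, nonlytic viability: 600 HepG2 cells/well mixed with NanoLuc enzyme plus prosubstrate; 5 h settle, compound (DMSO) added by pintool; luminescence monitored over 40 h at 37 C.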
With `Nc1cc(Cl)ccc1Cl` the Potency was “inactive”. With `O=c1[nH]c(Cl)c(Cl)cc1Cl` the Potency was “inactive”. With `CCCCCCCCCCCCCCn1cc[n+](C)c1` the Potency was 39 µM (active) and 54.4 µM (active) and inactive. For `CSC(=O)c1c(C(F)F)nc(C(F)(F)F)c(C(=O)SC)c1CC(C)C`, the Potency was “inactive”. For `Cc1ccc(C)c2ccccc12`, the Potency was “inactive”. In the case of `CC(Cc1ccccc1)N(C)Cc1ccco1` (stereo not drawn), the Potency is reported as “inactive”. In the case of `O=C(CCCCl)c1ccc(F)cc1`, the Potency is reported as “inactive”. In the case of `O=C(NC(=O)c1ccccc1Cl)Nc1ccc(OC(F)(F)F)cc1`, the Potency is reported as “inactive”. In the case of `Oc1cccc(Cl)c1Cl`, the Potency is reported as “inactive”. In the case of `CCCCC/C=C\C/C=C\C/C=C\C/C=C\CCCC(=O)NCC(=O)O`, the Potency is reported as “inactive”. With `O=C(N[C@H]1N=C(c2ccccc2F)c2cccc3c2N(CC3)C1=O)c1cc2ccccc2[nH]1` the Potency was “inactive”. For `CNC(C)(C)Cc1ccccc1`, the Potency was “inactive”. For `O=[N+]([O-])[O-].[Tl+]`, the Potency was “inactive”. For `ClC(Cl)C(Cl)(Cl)Cl`, the Potency was “inactive”. In the case of `C[C@@H]1CC2=CC(=O)CC[C@@H]2[C@H]2CC[C@@]3(C)[C@@H](CC[C@]3(C)O)[C@@H]21`, the Potency is reported as “inactive”. In the case of `Brc1ccc(Oc2ccc(Br)cc2Br)c(Br)c1`, the Potency is reported as “inactive”. With `CC(=O)[O-].CC(=O)[O-].CC(=O)[O-].[Sb+3]` the activity change, negative = cytotoxic was -7.09% [at 2.72 µM] (inactive). With `COP(=S)(OC)Oc1nc(Cl)c(Cl)cc1Cl` the Potency was “inactive”. For `CC(C)Br`, the Potency was “inactive”. For `[O-][Cl+3]([O-])([O-])O`, the Potency was “inactive”. For `CC(C)[C@@H](Nc1ccc(C(F)(F)F)cc1Cl)C(=O)OC(C#N)c1cccc(Oc2ccccc2)c1` (stereo partly drawn), the Potency was “inactive”. With `CSSC` the Potency was “inactive”. In the case of `CSC1=N[C@@](C)(c2ccccc2)C(=O)N1Nc1ccccc1`, the Potency is reported as “inactive”. In the case of `N#CCCl`, the Potency is reported as “inactive”. With `CCCC[N+]1(C)CCCC1` (tested in a mixture with another compound) the Potency was “inactive”. For `Cc1ccc([N+](=O)[O-])[c]2c1[O][Hg]2`, the Potency was 2.39 µM (active). In the case of `COC(=O)/C=C(\C)OP(=O)(OC)OC`, the Potency is reported as “inactive”. With `COP(=S)(OC)Oc1ccc([N+](=O)[O-])c(C)c1` the Potency was “inactive”. With `CCC[CH2][Sn]([CH2]CCC)([O]C(C)=O)[O]C(C)=O` the Potency was 0.554 µM (active). In the case of `CC#C[C@]1(O)CC[C@H]2[C@@H]3C[C@H](C)C4=CC(=O)CC[C@]4(C)[C@H]3CC[C@@]21C`, the Potency is reported as “inactive”. For `CC1CCCC1`, the Potency was “inactive”. For `CCCCn1cc[n+](C)c1.[Cl][Fe-]([Cl])([Cl])[Cl]`, the Potency was “inactive”. In the case of `Nc1nc(N)c(N)c(N)n1`, the Potency is reported as “inactive”. In the case of `CCC(C)Nc1c([N+](=O)[O-])cc(C(C)(C)C)cc1[N+](=O)[O-]` (stereo not drawn), the Potency is reported as “inactive”. With `O=C(NC(=O)c1c(F)cccc1F)Nc1ccc(Oc2ccc(C(F)(F)F)cc2Cl)cc1F` the Potency was “inactive”. With `CCCCC(CC)COC(=O)OOC(C)(C)C` (stereo not drawn) the Potency was “inactive”. In the case of `CC1CN1` (stereo not drawn), the Potency is reported as “inactive”. With `O=S(=O)(NS(=O)(=O)C(F)(F)F)C(F)(F)F` the Potency was “inactive”. With `O.O.O.O.O.O.O.O=S(=O)([O-])[O-].[Co+2]` the Potency was “inactive”.
